Rows were chosen to be rich in hits. Some 6.3% of all compounds tested hit in one or more screens of this group.
Gal4-VP16 FLuc: VP16 counterscreen qHTS for inhibitors of ROR gamma transcriptional activity; Drosophila S2 Gal4-VP16 UAS-luciferase, luminescence, 20 h; Potency, µM (doses to about 53.6 µM), hits mostly inhibitors; hit rate 3.5% among 310,000;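 note: Gal4-VP16 expression switched on by copper sulfate through the metallothionein promoter; nearly all actives have a fitted effect of over 50% in size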
HepG2 viability: qHTS for Inhibitors of TGF-b: Cytotox Counterscreen; HepG2 CAGA-GFP viability, ATP luminescence, 18 h; Potency, µM (titrated, usually from 46.1 µM), most hits filed as cytotoxic; hit rate 0.76% among 410,000; AID 588856, 2011
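CellTiter-Glo luminescence gave cytotoxicity after 18 hours at 37 degrees C. The cells were HepG2 CAGA-GFP in 1% FBS DMEM, stimulated with 500 pg/mL TGF-beta after compound addition. %Activity was normalised to no-cell wells (complete cell-killing) and DMSO (no toxicity), and curves were fitted and classified.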
ATXN viability: Viability Counterscreen for Primary qHTS for Inhibitors of ATXN expression; Potency, µM (highest dose often 56.7 µM), hits mostly cytotoxic; S2 cells (HEK-293 line with an ATXN2-luciferase reporter) viability, CellTiter-Fluor protease fluorescence, 24 h; hit rate 0.49% among 400,000; AID 651635, 2014; note: nearly all actives have a fitted effect of over 40% in size
TGFb SMAD3 inh: qHTS for Inhibitors of TGF-b; HepG2 CAGA-GFP TGF-b/SMAD3 reporter, GFP fluorescence, 18 h; TGF-beta stimulated, 500 pg/mL final; hit rate 1.2% among 410,000; Potency, µM (doses to about 46.1 µM), usual class: inhibitors; note: nearly all actives have a fitted effect of over 65% in size
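Smad-responsive CAGA-GFP expression was quantified in HEPG2 cells exposed to compounds and 500 pg/mL final TGF-beta for 18 h at 37 degrees C; unstimulated wells defined full inhibition.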
ATXN2 expr inh: Primary qHTS for Inhibitors of ATXN expression; HEK-293 ATXN2-luciferase reporter, luminescence, 24 h; hit rate 0.72% among 360,000; AID 1745845, 2022; Potency, µM (series often up to 57 µM), usual class: inhibitors; note: nearly all actives have a fitted effect of over 55% in size
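ATXN2-luciferase reporter cells (luciferase flanked by upstream and downstream ATXN2 gene portions) were treated 24 h at 37 °C with compounds at up to 57 uM. SteadyGlo luminescence gave expression; GF-AFC fluorescence gave viability.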
RORgamma inh: qHTS for inhibitors of ROR gamma transcriptional activity. Potency, µM (top dose mostly 53.6 µM), hits mostly inhibitors. hit rate 5.4% among 310,000. Drosophila S2 Gal4-RORgamma UAS-luciferase reporter, 20 h; note: nearly all actives have a fitted effect of over 60% in size
Target sequence (P51450 whole entry, looked up, the tested form may be a part): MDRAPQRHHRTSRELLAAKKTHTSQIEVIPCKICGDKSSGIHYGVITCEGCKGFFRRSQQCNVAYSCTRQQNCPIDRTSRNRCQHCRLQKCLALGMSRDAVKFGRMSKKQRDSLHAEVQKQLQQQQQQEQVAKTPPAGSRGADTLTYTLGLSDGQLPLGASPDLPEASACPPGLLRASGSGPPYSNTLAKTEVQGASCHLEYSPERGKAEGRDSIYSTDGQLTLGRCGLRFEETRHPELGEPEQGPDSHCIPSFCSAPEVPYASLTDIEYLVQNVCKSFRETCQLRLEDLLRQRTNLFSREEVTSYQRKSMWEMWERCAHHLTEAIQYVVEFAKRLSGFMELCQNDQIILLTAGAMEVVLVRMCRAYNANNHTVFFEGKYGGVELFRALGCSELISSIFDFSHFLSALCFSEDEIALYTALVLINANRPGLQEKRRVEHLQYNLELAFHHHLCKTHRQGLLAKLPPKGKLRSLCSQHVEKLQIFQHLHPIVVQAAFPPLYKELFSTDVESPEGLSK
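A Gal4/UAS one-hybrid system in insect cells: metallothionein-promoter Gal4–ROR gamma fusion plus Photinus luciferase reporter. Copper sulfate 700 uM final, 20 hr ambient incubation, luminescent detection after 10 min with reagent.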
A number is an active result; 0 = inactive; ? = inconclusive; - = no result given. Calls come from the whole dose curve; as a rule, active = well fitted curve in the direction sought with a large enough effect; inconclusive = small, poorly fitted or top-dose-only effect, or another doubt; inactive = no such curve, though single readings can be large; an effect the other way counts as inactive or inconclusive.

SMILES | Gal4-VP16 FLuc | HepG2 viability | ATXN viability | TGFb SMAD3 inh | ATXN2 expr inh | RORgamma inh
CC[C@@H](C)[C@H](CNC)NC[C@@H](Cc1cccc2ccccc12)NCCc1cccc(C(F)(F)F)c1 | ? | 0 | 35.5µM | ? | 0 | 12.6µM
CCOC(=O)c1ccc(NC(=O)c2nc[nH]c2C(=O)N[C@@H](CC(C)C)C(=O)OC(C)(C)C)cc1 | 6.3µM | 0 | 0 | ? | 0 | 2.5µM
O=[N+]([O-])c1ccccc1/C=C/C=N/n1c(-c2ccc(Cl)cc2)n[nH]c1=S | 0 | 0 | 0 | 0 | 0 | 8.91µM
COc1ccc(-c2nc3scc(CCNC(=O)c4cc(OC)cc(OC)c4)n3n2)cc1 | - | 0 | ? | 0 | 0 | -
O=C(Nc1ccc(-n2ccc(C(F)(F)F)n2)cc1)Nc1cccc(Cl)c1 | 18µM | - | - | - | - | ?
O=C(Nc1nnc(C2=COCCO2)o1)c1ccc(S(=O)(=O)N2CCCCC2)cc1 | 3.16µM | 0 | 0 | 0 | 0 | 1.26µM
CCCCCCN(CCCCCC)c1ccc(/C=C/c2ccnc3ccccc23)cc1 | - | 0 | - | 0 | - | -
COCCCNC(=S)NNC(=S)Nc1ccccc1 | 0 | 0 | ? | 0 | 0 | ?
COc1ccc(Nc2cc(=O)n(C3CCCCC3)c(=O)[nH]2)c(OC)c1 | 0 | 0 | 0 | 0 | 0 | 0
Cc1onc(-c2c(F)cccc2Cl)c1C(=O)OCC(=O)Nc1cccc(S(=O)(=O)N(C)C)c1 | - | 7.1µM | ? | ? | 0 | -
Nc1nonc1C(=O)NCCNCc1ccc(Cl)c(Cl)c1 | - | 0 | 0 | 0 | 0 | -
Nc1[nH]c(=S)[nH]c(=O)c1N=O | - | 0 | - | 0 | - | -
O=C(NC(=S)Nc1ccc(N2CCCC2)cc1)c1ccc(F)cc1 | 5.62µM | 0 | - | ? | 0 | 2.51µM
Cc1ccc(C(=O)NC(=S)NNC(=O)CCN2CCOCC2)cc1 | 0 | 0 | 0 | 0 | 0 | 11.2µM
CC(C)(CNC(=O)c1cnn(-c2nccc(-c3ccccc3F)n2)c1C1CC1)N1CCOCC1 | - | - | 0 | - | - | -
Cc1cccc(NC(=O)CSc2nnc(CNC(=O)c3c(F)cccc3Cl)o2)c1C | - | 0 | - | 0 | - | -
Cc1[nH]c2ccccc2c1/C=N/NC(N)=S | 0 | 0 | 0 | 0 | 0 | 0
C=CCn1c(NC(=O)c2ccccc2)nc2ccccc21 | 1µM | 0 | ? | 0 | 0 | 0.56µM
CNC(=O)Nc1ccc(-c2nc(N3CC4CCC(C3)O4)c3cnn(C4CCC5(CC4)OCCO5)c3n2)cc1 | - | - | - | - | 0 | -
Cc1ccc2sc(NC(=O)C3CC3)nc2c1C | 0 | 0 | 0 | 0 | - | 0
CCN(CC)C1CCN(C(=O)c2cnn(-c3ncc4c(n3)-c3ccccc3CCC4)c2COC)C1 (centres undefined) | - | - | 0 | - | - | -
CC1=CC(C)(C)NC(=S)N1c1ccc(Cl)cc1 | - | 0 | 0 | 0 | 0 | -
C=C1C(=O)OC2C[C@@]3(C)CCCC(C)C3=CC12 (some centres undefined) | ? | - | - | - | - | 10µM
O=C(NC(=S)Nc1ccc(N2CCCCC2)cc1)c1ccc2c(c1)OCCO2 | 5.01µM | 0 | 0 | 0 | 0 | 3.55µM
O=C(N/N=C/c1ccc[nH]1)c1ccc(Cl)cc1 | 10µM | 0 | 0 | 0 | 0 | 3.16µM
SMILES | Gal4-VP16 FLuc | HepG2 viability | ATXN viability | TGFb SMAD3 inh | ATXN2 expr inh | RORgamma inh
CCOc1ccc(C(=O)NC(=S)N2CCN(c3ccc(C(F)(F)F)cc3[N+](=O)[O-])CC2)cc1 | 0.251µM | 0 | ? | ? | 0 | 0.316µM
COc1ccc(Cl)cc1/C=C/c1ccc2cccc(O)c2n1 | 0.79µM | 0 | 0 | 0 | 0 | 0.89µM
N#C/C(=C/c1ccc(N2CCCCCC2)o1)c1ccc(Cl)cc1 | 7.08µM | 0 | ? | 0 | ? | 7.08µM
CCOC(=O)c1sc(NC(=O)/C=C/c2ccc(F)cc2)nc1C | 0 | 0 | 0 | 0 | 0 | 0
CC1CCN(C(=S)NC(=O)c2ccc(C(C)(C)C)cc2)CC1 | - | 0 | 0 | 0 | 0 | -
CN(C)c1ccc(C=c2c3ccccc3n3c2cc(-c2ccc(Cl)cc2)[n+]3C)cc1 | - | 0 | 11.2µM | ? | ? | -
COc1cc(NC(=S)NCc2cccnc2)cc(OC)c1 | 0 | 0 | 0 | 0 | 0 | ?
CCCCCCCCCCOC(=O)Cn1c(COc2ccccc2)[n+](C)c2ccccc21 | ? | 0 | ? | 11.2µM | - | ?
